Rows were chosen to be rich in hits. Some 2.3% of all compounds tested hit in one or more screens of this group.
HIF-2a inh: HIF-2a inhibition; actives 0.72% (n = 360,000); 786-0 RCC cells HIF-2a reporter, luciferase luminescence, overnight; inhibition, % at 18.8 µM;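 active = inhibition of the luminescence signal of 40% or more relative to plate controls, in a single-dose primary screen at 18.75 µM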
hiPSC survival: enhancers of human iPSC single-cell survival; hiPSC single-cell survival, ATPlite luminescence; 100% = ROCK inhibitor wells, 0% = DMSO; survival enhancement, % at 20 µM; actives 0.044% (n = 360,000); AID 602274; in the data active = survival enhancement above about 18%;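 note: cells exposed to compounds for 16 hours before the ATP read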
TWEAK-Fn14 inh: inhibitors of TWEAK-Fn14 interaction signaling; inhibition, % at 10 µM; actives 2% (n = 360,000); TWEAK-stimulated Fn14 reporter cells, luciferase luminescence, 8 h; in the data active = inhibition above about 50%
CF NFkB block: inhibitors of cystic fibrosis induced NF-kB; KKLEB NF-kB-GFP reporter, PAF-induced, GFP fluorescence overnight; inhibition, % at 5 µM; actives 0.86% (n = 360,000); AID 588850;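 active = at least 50% inhibition at 5 µM, scaled per plate between neutral and stimulator controls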;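 note: PAF is a Pseudomonas aeruginosa culture filtrate used as stimulus; plate controls were PAF-stimulated DMSO wells for no effect and unstimulated DMSO wells for full effect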
LGR2 inh: inhibitors of bursicon-induced Drosophila LGR2 receptor cAMP signaling. actives 0.35% (n = 380,000). HEK293 LGR2, CRE-luciferase, bursicon-stimulated, 4 h. inhibition, % at 9.99 µM. AID 720647;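 active = drop in luminescence signal, shown as inhibition above about 50% in the replicate tests, limit read from the data, passing the limit was not always enough; inconclusive = probably only some replicates passing the limit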;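 note: agonist challenge used bursicon conditioned medium at about half maximal strength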
KKLEB cytotox: CF airway cell cytotoxicity counter-screen; KKLEB CF airway cells viability, ATPlite luminescence, overnight; active compounds read low; cells stimulated with P. aeruginosa culture filtrate; activity change (cytotoxicity), % at 5 µM; actives 0.36% (n = 360,000); AID 602141;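 active = corrected activity change at or below -50% at 5 µM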
* = called active by the depositor; ? = inconclusive; / = no result given.

SMILES	HIF-2a inh	hiPSC survival	TWEAK-Fn14 inh	CF NFkB block	LGR2 inh	KKLEB cytotox
O=C(COC(=O)c1ccc(Cl)c([N+](=O)[O-])c1)NC1CCCC1	1.9	-0.4	6.4	1.3	-21.9	12.5
O=C(CSc1nnnn1-c1ccccc1Cl)Nc1ccc2c(c1)OCCO2	-30.4	0.0	75.8*	5.2	-24.9	-11.1
CC(C)NC(=O)N(C)C[C@H]1Oc2ccc(NC(=O)Nc3cccc4ccccc34)cc2C(=O)N([C@@H](C)CO)C[C@H]1C	/	/	/	/	-2.0	/
CCC(=O)Nc1ccc2c(c1)C(=O)N(C)C[C@@H](OC)[C@@H](C)CN(C(=O)CN(C)C)[C@H](C)CO2	/	/	/	/	-23.2	/
O=C(C[C@H]1CC[C@@H]2[C@H](COC[C@@H](O)CN2S(=O)(=O)c2cccc(F)c2)O1)Nc1ccc(-c2ccccc2)cc1	/	/	/	/	-3.7	/
CCCCCOc1ccc(/C=c2\sc3nc(=O)c(-c4ccccc4)nn3c2=O)cc1OC	7.7	0.0	33.0	-33.2	15.2	9.1
O=C(Cc1cccs1)NCC1CCCO1 (configuration not stated)	28.8	5.0	51.0*	-16.2	1.0	6.5
CC(C)(C)c1nn(-c2ccccc2)c2[nH]c(=O)c(CNc3ccc4c(c3)OCCO4)cc12	-28.1	-0.6	96.2*	57.0*	17.9	15.5
O=C(Nc1ccccc1Cl)N1CCN(c2ccccn2)CC1	-9.8	0.0	101.1*	1.4	8.9	-4.3
NC(=O)c1ccc(NC(=O)CCc2nc3ccccc3s2)cc1	-56.0	0.7	-10.5	-27.0	-25.1	-5.4
COc1ccc(N=N/C(=C\O)C(=O)c2cccs2)cc1	-76.4	-0.8	68.9*	75.5*	-24.7	-49.5
C/C(=N\Nc1nnc(-c2ccccc2)c(-c2ccccc2)n1)c1cccc([N+](=O)[O-])c1	10.1	1.2	2.4	33.8	2.6	-51.3*
COc1cc(C2C3=C(Nc4ncnn42)c2ccccc2CC3)cc(OC)c1OC (configuration not stated)	16.7	-1.2	-27.2	49.7	/	-52.1*
Cc1noc(C)c1S(=O)(=O)Nc1ccc2c(c1)C(=O)N([C@@H](C)CO)C[C@H](C)[C@@H](CN(C)S(=O)(=O)c1c(C)noc1C)OCCCC[C@H](C)O2	/	/	/	/	12.6	/
O=C(Nc1ccc(N2CCOCC2)cc1)c1ccc2nc(-c3ccco3)c(-c3ccco3)nc2c1	-2.9	1.7	7.6	3.8	/	-12.4
CCN1CCN(Cc2ccc(NC(=O)c3cc(NC(=O)c4cc(C)on4)cc(OC)c3)cc2C(F)(F)F)CC1	-28.2	-1.1	0.2	15.5	-1.7	4.9
Cc1ccc(/C=C2/SC(=S)N(c3ccc(S(=O)(=O)Nc4nccs4)cc3)C2=O)cc1	16.4	0.0	63.9*	17.2	29.9	-15.1
C[C@@H]1CN([C@@H](C)CO)C(=O)c2cc(NC(=O)Cc3cn(C)c4ccccc34)ccc2O[C@H]1CN(C)S(C)(=O)=O	/	/	/	/	-10.9	/
COc1ccc(OCC(=O)NC2CC(C)(C)NC(C)(C)C2)cc1	-1.3	3.0	64.8*	1.0	/	5.8
O=[N+]([O-])c1ccc(-c2cnc(SC(c3ccccc3)c3ccccc3)[nH]2)cc1	9.4	0.0	79.3*	-24.2	?	2.3
O=C(Nc1ccccn1)c1ccc(Cl)c(S(=O)(=O)N2CCc3ccccc32)c1	-64.2	0.5	56.3*	-6.0	6.4	-0.8
Cc1ccc2nc(/C(C#N)=C/c3cn[nH]c3-c3ccc(F)cc3)[nH]c2c1	-31.1	0.2	59.0*	-3.7	/	-5.6
Brc1ccc(N=Nc2ccc3ccccc3n2)cc1	62.0*	-0.6	99.1*	-25.9	95.3*	-97.5*
CN(C)c1ccc(N=C/C=C2\N(C)c3ccccc3C2(C)C)cc1	-117.0	-3.2	51.5*	6.4	/	2.2
CN1CCN(C(c2ccc(Br)cc2)c2cc(Cl)c3cccnc3c2O)CC1 (configuration not stated)	49.9*	-0.8	13.9	41.2	29.4	-9.3
SMILES	HIF-2a inh	hiPSC survival	TWEAK-Fn14 inh	CF NFkB block	LGR2 inh	KKLEB cytotox
c1ccc(-c2ncc3c(ccc4ccccc43)n2)cc1	-34.6	-3.4	83.8*	-14.6	80.8*	-54.2*
Cc1cc(C(=O)Nc2ccc3ccccc3c2)oc1C	-217.9	-0.7	13.6	-4.4	-74.1	-0.3
CO[C@@H]1CN(C)C(=O)c2ccc(NC(=O)C3CC3)cc2OC[C@@H](C)N(C(=O)Nc2ccc(C(F)(F)F)cc2)C[C@H]1C	/	/	/	/	-4.3	/
CC(=O)c1ccc(OCC(=O)N(C2CCCCC2)C2CCS(=O)(=O)C2)cc1 (configuration not stated)	21.3	0.1	-20.0	-5.0	8.3	20.2
O=C(CCN1C(=O)c2ccccc2C1=O)Nc1ccc2c(c1)OCCO2	8.9	4.9	14.8	-1.8	-11.8	4.3
CC(OC(=O)c1ccc(O)cc1)C(=O)Nc1nc(-c2ccccc2)cs1 (configuration not stated)	-70.5	0.1	55.1*	-17.3	-2.0	11.0
O=C(Nc1ccccc1F)c1nc[nH]c1C(=O)NCc1ccccc1	-17.3	-1.2	-3.3	-12.5	-1.1	2.0
Cc1cc(C)n(-c2ccc(C(=O)Nc3ccc(C)c(S(=O)(=O)N(C)C)c3)cc2)n1	-8.4	-0.9	53.5*	6.0	11.2	3.0
Cc1cccc(OCc2nnc(SCc3nc4ccccc4c(=O)[nH]3)o2)c1	29.8	-3.2	-18.3	-6.8	/	7.6
Cc1cccc(/C(N)=N/OC(=O)c2ccc3c(c2)OCO3)c1	-214.1	-1.0	62.8*	-3.9	53.6*	-14.7
Cc1cccc(OC(=O)Nc2ccc(C(=O)O)c(O)c2)c1	13.0	0.0	-6.5	11.6	9.2	-4.6
COc1ccc(S(=O)(=O)N2CCCC2C(=O)Nc2ccc(C)cc2)cc1 (configuration not stated)	-0.3	0.9	-11.8	-15.0	/	5.8
C[C@@H]1CN([C@H](C)CO)C(=O)c2cc(NC(=O)CCN3CCOCC3)ccc2O[C@H]1CN(C)Cc1ccc(Cl)c(Cl)c1	/	/	/	/	17.7	/
COc1ccc(-n2cc(C(=O)c3ccccc3O)cn2)cc1	-72.3	-1.1	60.9*	0.9	?	-10.4
CCc1ccccc1NC(=O)CSc1nc2n[nH]c(C)c2c(=N)n1-c1ccc(OC)cc1	22.0	0.1	21.3	-2.5	18.2	-7.0
C[C@H]1CN([C@@H](C)CO)C(=O)Cc2cc(N(C)C)ccc2O[C@@H]1CN(C)Cc1ccc(Cl)c(Cl)c1	/	/	/	/	-3.7	/
O=C(CSc1ncnc2[nH]ncc12)Nc1nc(-c2ccc(F)c(F)c2)cs1	-37.6	0.6	77.6*	6.3	?	12.2
O=[N+]([O-])c1ccc(/C=N/N=C/c2ccc([N+](=O)[O-])o2)o1	23.1	1.3	83.9*	82.8*	82.4*	-46.8
CC(C)(C)OC(=O)NCc1ccc(NC(=O)c2nc[nH]c2C(=O)Nc2cc(Br)ccc2F)cc1	-0.9	2.2	-32.5	11.6	-4.0	-38.9
CCOC(=S)SCC(=O)Nc1nc(-c2ccc(Br)cc2)cs1	-260.2	-2.5	-44.0	66.3*	-1.0	-40.1
COc1ccc(-c2ccc(C(=O)Nc3cccc(NS(C)(=O)=O)c3)c3occc23)c(C)c1	-109.3	0.0	58.6*	27.7	2.7	8.5
Cn1c(=O)c2c(ncn2CC(=O)OCC(=O)NCc2ccc(Cl)cc2)n(C)c1=O	26.5	0.1	-3.4	-12.9	4.0	7.5
O=C(NC1CC1)c1cccc2c1C(=O)c1ccc(N3CCC(Cc4ccccc4)CC3)cc1S2(=O)=O	14.6	-2.6	63.5*	-15.0	30.9	-8.2

Screening results from PubChem.
